Screening results deposited in PubChem by National Center for Advancing Translational Sciences (NCATS).
Most compounds without a hit are left out; they make up all but 5.7% or so of the library.
D3 antag: D3 dopamine receptor (human) antagonism. P35462. D3R cells, DiscoveRx beta-arrestin luminescence, antagonist mode; stronger effect = lower value. max response, negative = inhibition, %. actives 2.5% (n = 360,000). AID 652054; in the data active = max response below about -50%; inconclusive = no clear call, values can overlap the other calls; note: % is set by controls: 0 for no effect and ±100 for the full control effect
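Cells expressing the human receptor were seeded at 1500 cells/well, incubated overnight at 37 degrees C in 5% CO2, then exposed to library compounds with dopamine controls for 90 minutes at 37 degrees C before luminescent detection.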
ClpP mod: qHTS Assay for Activators of ClpP; actives 1.9% (n = 340,000); ATP-dependent Clp protease proteolytic subunit (Bacillus subtilis (strain 168)), P80244; purified B. subtilis ClpP, FRET peptide cleavage, 20 min; Potency, µM (doses to about 57.5 µM), inactives show at the top dose activity change, negative = active; active = well fitted falling curve with a large enough effect; inconclusive = small, poorly fitted or top-dose-only effect; inactive = no such curve, though single readings can be large or run the other way; note: potency is the fitted concentration of half-maximal effect; the source files actives as falling curves though it sought activators and does not explain the sign; nearly all actives have a fitted effect of over 65% in size
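Purified B. subtilis ClpP, 10 microg/mL final in Tris/HCl pH8 with KCl, BSA, glycerol and Tween-20, cleaved an Abz/nitrotyrosine-quenched decapeptide. Fluorescence (ex 320, em 430) was read at 0 and 20 min at room temperature. Delta was normalized to 5.8 microM ADEP and DMSO/no-enzyme controls.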
DRD3 agonist: D3 dopamine receptor (human) agonism; D3R DiscoveRx beta-arrestin cells, luminescence, 90 min; max activation, %; actives 0.58% (n = 410,000); in the data active = max activation above about 30%; note: 0% is about no effect
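Agonist mode: compounds and dopamine controls were applied to plated cells for 90 min at 37 degrees C after an overnight attachment at 1500 cells/well. Luminescent read-out followed 30 - 60 minutes at room temperature with DiscoveRx detection reagent.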
GLP1R ag: agonists of human GLP-1 receptor. P43220. HEK293 GLP-1R CRE-luciferase, luminescence, 4-6 h; cells express a hypersensitive GLP-1R form. Potency, µM (highest dose often 45.6 µM), for the others: at the top dose activation, hits mostly activators. actives 0.007% (n = 380,000); note: potency is the fitted concentration of half-maximal effect; % of control where 0% means no effect
HEK293 tox: cytotoxic in the GLP-1 receptor inverse agonist counter-screen; HEK293 cAMP-luciferase reporter cells, luminescence, 24 h; Potency, µM (highest dose often 38.3 µM), without a hit: at the top dose activity change, negative = inhibition, usual class: inhibitors; actives 0.13% (n = 410,000);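 note: loss of luciferase light is scored as toxicity; potency is the fitted concentration of half-maximal effect; % is set by controls: 0 for no effect and ±100 for the full control effect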
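Cells in DMEM/10% Nu serum/1% pen-strep, 1536-well format. Pre-incubated 12 h, dosed with 23 nL compound, incubated a further 24 h. Luciferase detection, 12 min at room temp, luminescence.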
GLP1R inv ag: GLP-1 receptor (human) inverse agonism; HEK293 GLP-1R CRE-luciferase, luminescence, 24 h; GLP-1R form is constitutively active; P43220; actives 1.6% (n = 410,000); AID 624417; Potency, µM (series often up to 38.3 µM), without a hit: at the top dose activity change, negative = inhibition, hits mostly inhibitors; note: potency is the fitted concentration of half-maximal effect; % is set by controls: 0 for no effect and ±100 for the full control effect; nearly all actives have a fitted effect of over 55% in size
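GLP-1R inverse agonism mode: basal reporter luminescence in engineered HEK293 cells measured after one day of compound exposure at 37 deg C, with a 12 min room-temperature detection step.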
The depositor's hits bear a star; ? = inconclusive; / = no result shown; ! = repeats disagree; [ ] = remark or other dose. Unless noted, calls come from the whole dose curve; as a rule, active = well fitted curve in the direction sought with a large enough effect; inconclusive = small, poorly fitted or top-dose-only effect, or another doubt; inactive = no such curve, though single readings can be large; an effect the other way counts as inactive or inconclusive.

SMILES	D3 antag	ClpP mod	DRD3 agonist	GLP1R ag	HEK293 tox	GLP1R inv ag
COc1ccc(C2/C=C\CN(C(=O)Oc3ccc(C(F)(F)F)cc3)CC(=O)N2Cc2ccc(F)cc2)cc1 (stereo unspecified)	?	-4%	1	1%	5%	?
c1ccc(/N=C2\N=C(Nc3ccccn3)c3ccccc32)nc1	9	/	-17	14%	0%	?
O=C1NC(=O)C2(Cc3ccccc3N3CCCC32)C(=O)N1c1cccc(Cl)c1 (stereo unspecified)	8	-12%	2	-3%	7%	-5%
COc1ccc(OC)c(-n2c(O)c(C=NCc3ccc4c(c3)OCO4)c(=O)[nH]c2=O)c1	20	-3%	4	7%	1%	5%
COC(=O)C1=C(c2cccc(OCc3ccccc3)c2)C[C@@H]2CC[C@H]1N2C(=O)NCCCc1ccccc1	0	-4%	0	2%	5%	-12%
COc1ccccc1CNCCc1ccc(F)cc1	-55*	-4%	-17	-1%	-18%	?
Cc1ccc2c(CN3CC=C(c4ccccc4)CC3)cc(=O)oc2c1C	-27	-11%	40*	0%	-11%	1%
Cc1cccc(N2CCc3c2nc2ccccc2c3N)c1	?	25µM*!	-11	3%	?	?
COCCCNC(=O)c1c(NC(=O)c2ccccc2Cl)n(Cc2ccccc2)c2nc3ccccc3nc12	?	?	-3	-2%	14%	0%
Fc1cccc(F)c1CN1CCN(c2ccc(Cl)cc2)CC1	-16	0%	-12	6%	-11%	2%
O=C(CCl)c1ccc(O)c(O)c1	/	-1%	/	/	/	/
CNCC(=O)c1ccc(O)c(O)c1	/	/	61*	14%	/	/
COc1cccc(Cn2c(-c3cccs3)noc2=O)c1	-18	-3%	-29	16%	?	0%
NNC(=O)c1ccc(OCC2CC(c3ccc(Cl)cc3)=NO2)cc1 (stereo unspecified)	-5	-3%	4	3%	13µM*	13µM*
COc1ccc(CNCCc2c(C)[nH]c3ccc(OC(F)(F)F)cc23)c(OC)c1	-11	/	-11	2%	?	2µM*
Fc1ccc(CN2CCN(c3ccc(Cl)cc3)CC2)cc1	-52*	0%	0	-5%	1%	-27%
C=C1C(=O)O[C@H]2C[C@H]1[C@@H](OC(C)=O)C/C(C)=C/CC/C(C)=C\CC[C@]2(C)O	?	1%	-23	-8%	?	7.1µM*
O=C(NNC(=O)C(c1ccccc1)c1ccccc1)c1ccccn1	-86*	/	-24	0%	?	?
Fc1ccc(C(OCCN2CCCC2)c2ccc(F)cc2)cc1	-61*	-2%	-46	-5%	-9%	?
CN1C(=S)CN=C(c2ccccc2)c2cc(Cl)ccc21	/	/	0	4%	/	/
O=C(Nc1ccc(Cl)c(C(F)(F)F)c1)NC1CC2CCCC(C1)N2C1CC1 (stereo unspecified)	-3	-1%	1	-10%	?	3.2µM*
CCN(CC)C(=O)c1ccc(NC(=O)COc2ccc([N+](=O)[O-])cc2Cl)cc1	-7	1%	-3	0%	-1%	?
COc1cccc(C(=O)Nc2ccc(-c3nc4ccccc4o3)c(O)c2)c1	11	28µM*	6	-6%	?	16%
Cc1cccc(N2C(=O)NC(=O)/C(=C\c3cc(C)n(-c4sc5c(c4C#N)CCCC5)c3C)C2=O)c1C	-6	/	3	8%	-6%	3.5µM*
CC(=O)OC1N=C(c2ccccc2)c2cc(C)ccc2NC1=O (stereo unspecified)	-22	?	-10	-2%	-7%	14%
SMILES	D3 antag	ClpP mod	DRD3 agonist	GLP1R ag	HEK293 tox	GLP1R inv ag
O=C(Nc1cccc(Cl)c1)OCC#CCN1CCCC1	0	1%	-5	7%	-11%	-38%
COC1=CC(=O)[C@]2(C=C1OC)OC[C@@H]1Oc3c(ccc4c3C=CC(C)(C)O4)C(=O)[C@@H]12	61	-1%	70*	3%	0%	-19%
C=CCNC(=O)c1c(N)n(Cc2ccco2)c2nc3ccccc3nc12	-3	16µM*	10	20%	348%	0%
CC(C)C[C@@H](CO)N(Cc1ccccc1)S(=O)(=O)N(Cc1ccccc1)[C@@H](CO)CC(C)C	123	-1%	-16	-2%	?	2.5µM*
C=C1C(O)[C@@H]2O[C@]3(CC[C@H](/C=C/C(C)[C@@H]4CC(C)=CC5(O[C@H](C[C@@](C)(O)C(=O)O)CCC5O)O4)O3)CC[C@H]2O[C@@H]1C(O)CC(C)[C@H]1OC2(CCCCO2)CCC1C (stereo partly specified)	-132*	-2%	-70	-18%	-60%	-92%
C[C@]12CC[C@H]3[C@@H](CC[C@]4(O)C[C@@H](O)CC[C@]34C=O)[C@@]1(O)CC[C@@H]2C1=CC(=O)OC1	4	-2%	0	-10%	?	1µM*
N#Cc1ccccc1Cn1cc(C(=O)C2CC2)c2ccccc21	8	-8%	-12	11%	1%	?
CN1CCc2cc(O)cc3c2[C@H]1Cc1ccc(O)c(O)c1-3	-84*	28µM*!	-32	-3%	5%	10%
O=C(CCC1N=C2c3ccccc3N=C(SCc3cccc(Cl)c3)N2C1=O)N1CCN(c2ccccc2)CC1 (stereo unspecified)	/	1%	7	/	-17%	?
CNCC(=O)c1ccccc1	-51*	3%	-42	-2%	1%	-4%
C=C(CN(C)C)C(=O)c1ccc(C)cc1C	-88*	-1%	-12	-13%	10µM*	?
c1ccc(-c2nn(-c3ccccc3)[n+](-c3ccccc3)n2)cc1	3	?	6	-3%	-29%	-36%
CCCCC(CC)COC(=O)c1ccccc1C(=O)O (stereo unspecified)	/	/	-31	?	/	/
Cc1ccc(/C=C/C(=O)c2ccccc(=O)c2O)c(C)c1	-9	0%	2	7%	?	?
COC(=O)c1ccc(C(=O)OC)c(NC(=O)Oc2ccccc2)c1	11	2.8µM*	-1	6%	111%	12%
Nc1c(C(=O)NCCN2CCOCC2)c2nc3ccccc3nc2n1Cc1ccco1	-27	16µM*	7	1%	401%	-11%
CC(C)N1CCN(Cc2ccccc2C(F)(F)F)CC1CCO (stereo unspecified)	-53*	/	-11	3%	9%[7.66 µM]	-2%[7.66 µM]
CC1(C)C2CC=C(CN3CCOCC3)C1C2 (stereo unspecified)	-53*	0%	2	-11%	-2%	0%
O=[N+]([O-])c1cc(F)c(N2CCCC2)cc1Br	8	/	24	10%	2%	2%
